Unmarked numbers belong to inactive results. Activity calls are given as the source filed them. Unless noted, no stated cut-off is given here; in the data, active means inhibition above about 25%; inactive means the rest.
Assays:
[1] = target: Nuclear receptor coactivator 1 (Homo sapiens) (UniProt Q15788); experiment: SRC1 coactivator transcriptional activity inhibitors, confirmation, cell-based, luminescence, quadruplicate (AID 588820;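 active means mean inhibition above 46.68%, the untreated control wells mean plus 3 SD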;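 further: 0% = DMSO wells and 100% = gossypol 36 µM treated wells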); settings: HEK293 GAL4-SRC1 luciferase reporter, at 3.6 µM, stronger effect = higher value
Sequence of Nuclear receptor coactivator 1 (Homo sapiens) (Q15788 whole entry, looked up, the tested form may be a part): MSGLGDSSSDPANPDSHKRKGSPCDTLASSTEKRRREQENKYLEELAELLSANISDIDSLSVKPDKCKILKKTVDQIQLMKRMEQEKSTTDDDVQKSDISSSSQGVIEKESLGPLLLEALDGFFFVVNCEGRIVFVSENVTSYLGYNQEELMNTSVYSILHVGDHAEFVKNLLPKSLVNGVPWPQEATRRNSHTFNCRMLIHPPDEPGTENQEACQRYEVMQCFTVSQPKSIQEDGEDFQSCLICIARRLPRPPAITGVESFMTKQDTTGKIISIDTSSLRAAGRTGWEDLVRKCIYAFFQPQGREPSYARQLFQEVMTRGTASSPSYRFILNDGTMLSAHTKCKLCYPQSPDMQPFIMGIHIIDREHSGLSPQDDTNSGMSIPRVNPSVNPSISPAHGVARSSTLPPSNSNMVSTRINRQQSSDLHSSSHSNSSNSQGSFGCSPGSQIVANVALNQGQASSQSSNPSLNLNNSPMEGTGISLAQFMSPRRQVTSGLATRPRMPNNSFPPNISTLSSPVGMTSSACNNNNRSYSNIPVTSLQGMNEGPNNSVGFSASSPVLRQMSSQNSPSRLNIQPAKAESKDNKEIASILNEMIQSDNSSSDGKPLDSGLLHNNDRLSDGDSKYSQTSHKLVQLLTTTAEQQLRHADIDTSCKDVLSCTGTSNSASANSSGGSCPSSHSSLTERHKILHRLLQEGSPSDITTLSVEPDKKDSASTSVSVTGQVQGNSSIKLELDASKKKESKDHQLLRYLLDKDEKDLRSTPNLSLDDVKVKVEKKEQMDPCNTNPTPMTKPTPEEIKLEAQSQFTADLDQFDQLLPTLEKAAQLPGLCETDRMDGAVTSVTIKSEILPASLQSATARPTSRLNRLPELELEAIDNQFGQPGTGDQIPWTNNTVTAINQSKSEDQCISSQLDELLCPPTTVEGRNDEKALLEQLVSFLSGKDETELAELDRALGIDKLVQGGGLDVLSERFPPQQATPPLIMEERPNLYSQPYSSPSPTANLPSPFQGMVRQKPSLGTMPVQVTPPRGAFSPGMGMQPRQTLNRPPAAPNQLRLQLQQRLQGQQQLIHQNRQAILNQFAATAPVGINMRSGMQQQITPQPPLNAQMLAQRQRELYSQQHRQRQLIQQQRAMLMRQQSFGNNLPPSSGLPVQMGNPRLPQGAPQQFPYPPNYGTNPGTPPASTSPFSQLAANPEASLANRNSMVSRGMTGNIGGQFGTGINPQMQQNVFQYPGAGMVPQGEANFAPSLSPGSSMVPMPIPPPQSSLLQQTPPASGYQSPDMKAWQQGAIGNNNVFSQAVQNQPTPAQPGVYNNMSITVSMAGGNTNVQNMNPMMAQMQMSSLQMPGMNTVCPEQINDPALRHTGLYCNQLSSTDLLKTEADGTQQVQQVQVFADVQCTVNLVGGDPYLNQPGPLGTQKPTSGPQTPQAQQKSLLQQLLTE

[2] = VP16 transactivation inhibitors, counter-screen for SRC1 inhibitor project, cell-based, luminescence, high throughput (AID 588824); settings: cell-based VP16 transactivation luciferase luminescence; at 3.6 µM; stronger effect = higher value

| SMILES | inhibition [1] | inhibition [2] |
| --- | --- | --- |
| C[C@H]1Cn2cnc(C(=O)Nc3cccc(Cl)c3)c2C(=O)N1 | 61.2% (active) | 34% (active) |
| Cc1cc([N+](=O)[O-])nn1CCCC(=O)Nc1ccc(Cl)cc1Cl | -11.6% | -4.49% |
| CCOc1ccccc1N1CCN(CC(=O)NC(C)c2ccccc2)CC1 (stereo not given) | -9.98% | 0.65% |
| COc1cc2c(cc1NC(=O)/C=C/c1cc(OC)c(OC)c(OC)c1)oc1ccccc12 | 3.29% | -2.37% |
| CC(=O)c1cccc(NC(=O)c2cc(Cl)sc2Cl)c1 | -60.7% | -30.6% |
| Cc1cc[n+](CC(=O)Nc2cccc(C)c2)cc1 | -8.15% | 1.99% |
| Cc1cc(OCCCN2CCCC2)ccc1Cl | -14.7% | -11.8% |
| Cc1ccc(S(=O)(=O)N(C)C)cc1NC(=O)COC(=O)CCC1CCCC1 | 8.06% | 5.41% |
| COC(=O)c1cccc(NC(=O)CN2C(=O)c3ccccc3C2=O)c1 | -23.7% | -3.69% |
| c1ccc(Cc2nnc3sc(-c4ccncc4)nn23)cc1 | 5.92% | -1.52% |
| COC(=O)c1cc(=O)n(Cc2ccco2)c(=Nc2ccc(F)c(Cl)c2)s1 | -12.1% | 18.7% |
| COc1ccc2cc3c(N)nn(C(=O)c4cccc([N+](=O)[O-])c4)c3nc2c1 | 51.3% (active) | 36.1% (active) |
| CC(=O)NCCOc1nc(N(C)C)nc(N(C)C)n1 | -4.35% | 0% |
| C[C@H](N)c1nnc(SCC(N)=O)o1 | -1.81% | -12.9% |
| C[n+]1c2n(c3ccccc31)N=C(c1ccc(Cl)cc1)CS2 | -20.3% | 19.1% |
| COc1ccccc1OCCC(=O)OCC(=O)NC(C)c1ccccc1 (stereo not given) | -8.57% | -18.5% |
| CC(C)(C)c1ccc(OCCC(=O)NNC(=O)c2ccncc2)cc1 | -13.7% | -5.17% |
| O=C(NCc1cccc(C(F)(F)F)c1)c1csc([C@@H]2O[C@H](CO)[C@H](O)[C@H](O)[C@H]2O)n1 | -9.94% | -4.13% |
| O=C(Nc1ccc(Oc2ccccc2)cc1)c1ccc2sc([C@H]3C[C@H](O)[C@@H](CO)O3)nc2c1 | -13.8% | 19.3% |
| CCCS(=O)(=O)c1c(S(=O)(=O)CCC)c2c(C)cccn2c1C(=O)N/N=C/c1cc(O)cc(O)c1 | 20.8% | 24.6% |
| CCN(CC)c1ccc(/C=N/Nc2nc3ccccc3[nH]2)c(O)c1 | -7.34% | 3.82% |
| CSc1nc(N)nc2c1ncn2CC(=O)N1CCN(Cc2c(C)cc(C)cc2C)CC1 | -3.22% | 34.5% (active) |
| Oc1c(C(Nc2nc3ccccc3s2)c2ccco2)ccc2cccnc12 (stereo not given) | 28.4% | 29.8% (active) |
| O=C(NNc1ccnc2cc(Cl)ccc12)C1CCCCC1 | -34.1% | 31.1% (active) |
| CSC1=NCCCN1C(=O)c1c(-c2ccccc2Cl)noc1C | 0.66% | -14.8% |
| Fc1cc2[nH]cnc2cc1Cl | -2.02% | -5.47% |
| COc1ccc(CN(C(=O)CSc2nnc(-c3c[nH]c4ccccc34)o2)c2ccc(F)cc2)cc1OC | -67.5% | -22.2% |
| CS(=O)(=O)Nc1cccc(NC(=O)C2Cc3c(-c4ccco4)ccnc3O2)c1 (stereo not given) | 22.6% | 14.9% |

| SMILES | inhibition [1] | inhibition [2] |
| --- | --- | --- |
| COc1ccccc1C(=O)N(Cc1ccc(C)o1)C1CCS(=O)(=O)C1 (stereo not given) | -7.5% | 3.3% |
| O=c1[nH]c(CSc2nc3ccccc3o2)nc2c1cnn2-c1ccccc1 | -22.6% | 4.42% |
| COCCn1c(SCC(=O)Nc2cccc(NC(C)=O)c2)nc2c([nH]c3ccccc32)c1=O | -31.7% | -16.2% |
| CNC(=O)CCCN1C(=O)c2ccccc2Sc2ncccc21 | -2.17% | -3.21% |
| Cc1c(C(=O)N2CCN(Cc3ccc4c(c3)OCO4)CC2)sc2ncnc(N3CCN(c4ccccc4F)CC3)c12 | -22.2% | 18.3% |
| CC1(c2ccccc2)NC(=O)N(CC(=O)Nc2cc3c(cc2Br)OCCO3)C1=O (stereo not given) | -11.8% | -6.44% |
| COC(=O)c1ccc(/C=N\NC(=O)CC(=O)NCCc2ccccc2)cc1 | -1.47% | -15.5% |
| CC(=O)c1c(C)[nH]c(C(=O)COc2ccc3ccc(=O)oc3c2)c1C | -13.5% | 4.04% |
| CC(=O)N1CN(C2CCCC2)Cc2c1sc1c2CCCC1 | 6.63% | 14.4% |
| COc1ccc(/C=N/Nc2nc3ccccc3[nH]2)c(OC)c1OC | -27.8% | -23% |
| Cc1nn(Cc2cccc(F)c2)c(C)c1NC(=O)c1ccc(COc2ccccc2Cl)cc1 | 31.2% | 46.7% (active) |
| Nc1c(C(=O)c2ccccc2)sc2nsc(SCCN3CCCC3)c12 | -0.71% | -2.2% |
| Cc1ccc(C(=O)Nc2c3c(nn2C(C)(C)C)CS(=O)(=O)C3)cc1[N+](=O)[O-] | -11% | -9.8% |
| CCOC(=O)C1(Cc2cccc(Cl)c2)CCCN(C(=O)c2ccoc2C)C1 (stereo not given) | -4.52% | -3.85% |
| Cc1ccc(S(=O)(=O)NNC2=NS(=O)(=O)c3ccccc32)c(C)c1 | -17.6% | -7.56% |
| COC(=O)C(=N/Nc1ccccc1C(=O)OC)/C(C)=N/O | -2.93% | -4.44% |
| CN(C(=O)COC(=O)c1ccc2[nH]c3c(c2c1)CCCC3)C1CCS(=O)(=O)C1 (stereo not given) | -0.53% | -0.75% |
| O=C(N/N=C/c1coc2ccc(Cl)cc2c1=O)c1ccc(O)cc1 | 18.6% | 17.8% |
| Cc1ccc(C2C3=C(CC(C)(C)CC3=O)OC3=C2C(=O)CC(C)(C)C3)cc1 | 0% | 3.31% |
| O=C1CCC/C1=c1\s/c(=C/c2cccnc2)c(=O)n1-c1ccccc1 | 25.6% | 17.8% |
| COc1ccc(CNC(=O)c2cc3c(C)nc4ccccc4c3o2)c(OC)c1 | -5.62% | 22.3% |
| CCN(Cc1ccncc1)C(=O)CC1C(=O)NCCN1Cc1ccc(F)c(F)c1 (stereo not given) | 30.1% | 17% |
| O=C(CSc1nc(-c2cccs2)cc(C(F)(F)F)n1)Nc1cc(OCC(F)(F)C(F)F)cc([N+](=O)[O-])c1 | 17.1% | -0.51% |
| O=C(Nc1cc(Cl)ccc1N1CCOCC1)c1ccco1 | 1.28% | -5.91% |
| O=C(NCCS(=O)(=O)N1CCN(c2cccc(Cl)c2)CC1)C1CC1 | -3.41% | 18.9% |
| Clc1ccc(C2NCCc3sccc32)cc1 (stereo not given) | -22% | 8.67% |
| Cc1oc(-c2ccc(Cl)cc2)nc1CS(=O)CC(=O)NCCCN1CCN(Cc2ccccc2)CC1 (stereo not given) | -11% | 27.4% (active) |
